Laboratory results taken from publication PMC11062922 (Nature Chemical Biology, 2023).
Where two headings read alike, the source gives them in different places.

Legend:
Parameters in all cases: species or system human, MV4-11 + K-562 + COLO205 + SK-N-BE2 + OVCAR-8
ACVR1 = settings: read-out: apparent Kd, compound concentrations: 100 nM and 1000 nM (sheet 'Samples'), n = 1
ACVR2B = settings: read-out: apparent Kd, compound concentrations: 100 nM and 1000 nM (sheet 'Samples'), n = 1
AKT1 = settings: read-out: apparent Kd; compound concentrations: 100 nM and 1000 nM (sheet 'Samples'), CATDS: 8.7869055703498899E-2; n = 1
AKT2 = settings: read-out: apparent Kd; compound concentrations: 100 nM and 1000 nM (sheet 'Samples'), CATDS: 9.9123908030557498E-2; n = 1
DDR2 = settings: read-out: apparent Kd, compound concentrations: 100 nM and 1000 nM (sheet 'Samples'), n = 1
ERBB3 = settings: read-out: apparent Kd; compound concentrations: 100 nM and 1000 nM (sheet 'Samples'), CATDS: 0.104926252845552; n = 1
MAP2K1 = settings: read-out: apparent Kd; compound concentrations: 100 nM and 1000 nM (sheet 'Samples'), CATDS: 9.3485581268639997E-2; n = 1
NCL = settings: read-out: apparent Kd; compound concentrations: 100 nM and 1000 nM (sheet 'Samples'), CATDS: 9.6162289206332394E-2; n = 1
NNT = settings: read-out: apparent Kd; compound concentrations: 100 nM and 1000 nM (sheet 'Samples'), CATDS: 0.104881561069948; n = 1
RIOK2 = settings: read-out: apparent Kd; compound concentrations: 100 nM and 1000 nM (sheet 'Samples'), CATDS: 9.3979230016613804E-2; n = 1
BCR = settings: read-out: apparent Kd, compound concentrations: 100 nM and 1000 nM (sheet 'Samples'), n = 1
CDKL5 = settings: read-out: apparent Kd; compound concentrations: 100 nM and 1000 nM (sheet 'Samples'), CATDS: 0.10101184649506401; n = 1
CSNK2A1;CSNK2A3 = settings: read-out: apparent Kd; compound concentrations: 100 nM and 1000 nM (sheet 'Samples'), CATDS: 0.137145274912611; n = 1
CSNK2A2 = settings: read-out: apparent Kd; compound concentrations: 100 nM and 1000 nM (sheet 'Samples'), CATDS: 0.22568308322630501; n = 1
GSK3A = settings: read-out: apparent Kd; compound concentrations: 100 nM and 1000 nM (sheet 'Samples'), CATDS: 0.157775642803201; n = 1
GSK3B = settings: read-out: apparent Kd; compound concentrations: 100 nM and 1000 nM (sheet 'Samples'), CATDS: 0.15091586406642499; n = 1
PDGFRB = settings: read-out: apparent Kd; compound concentrations: 100 nM and 1000 nM (sheet 'Samples'), CATDS: 0.14028775258346299; n = 1
PIK3CD = settings: read-out: apparent Kd; compound concentrations: 100 nM and 1000 nM (sheet 'Samples'), CATDS: 0.471997589985167; n = 1
RIPK2 = settings: read-out: apparent Kd, compound concentrations: 100 nM and 1000 nM (sheet 'Samples'), n = 1
FLT3 = settings: read-out: apparent Kd, compound concentrations: 100 nM and 1000 nM (sheet 'Samples'), n = 1
FLT4 = settings: read-out: apparent Kd; compound concentrations: 100 nM and 1000 nM (sheet 'Samples'), CATDS: 5.6175855360763499E-2; n = 1
FRK = settings: read-out: apparent Kd; compound concentrations: 100 nM and 1000 nM (sheet 'Samples'), CATDS: 7.6735011828902105E-2; n = 1
FYN = settings: read-out: apparent Kd; compound concentrations: 100 nM and 1000 nM (sheet 'Samples'), CATDS: 5.82468241174715E-2; n = 1
GAK = settings: read-out: apparent Kd; compound concentrations: 100 nM and 1000 nM (sheet 'Samples'), CATDS: 5.5943535710341101E-2; n = 1
IRAK3 = settings: read-out: apparent Kd; compound concentrations: 100 nM and 1000 nM (sheet 'Samples'), CATDS: 6.2537206863604394E-2; n = 1
PIP4K2C = settings: read-out: apparent Kd; compound concentrations: 100 nM and 1000 nM (sheet 'Samples'), CATDS: 5.2092814624207201E-2; n = 1
RET = settings: read-out: apparent Kd; compound concentrations: 100 nM and 1000 nM (sheet 'Samples'), CATDS: 7.3825490143618097E-2; n = 1
STK11 = settings: read-out: apparent Kd; compound concentrations: 100 nM and 1000 nM (sheet 'Samples'), CATDS: 4.7078768974871503E-2; n = 1
TGFBR2 = settings: read-out: apparent Kd, compound concentrations: 100 nM and 1000 nM (sheet 'Samples'), n = 1
ATM = settings: read-out: apparent Kd; compound concentrations: 100 nM and 1000 nM (sheet 'Samples'), CATDS: 0.20840274799776901; n = 1
CDC42BPG = settings: read-out: apparent Kd; compound concentrations: 100 nM and 1000 nM (sheet 'Samples'), CATDS: 7.2395541627420706E-2; n = 1
CLK1 = settings: read-out: apparent Kd; compound concentrations: 100 nM and 1000 nM (sheet 'Samples'), CATDS: 0.111342996670081; n = 1
CLK2 = settings: read-out: apparent Kd; compound concentrations: 100 nM and 1000 nM (sheet 'Samples'), CATDS: 0.14537230764377601; n = 1
CLK4 = settings: read-out: apparent Kd; compound concentrations: 100 nM and 1000 nM (sheet 'Samples'), CATDS: 9.3990878908875697E-2; n = 1
DDX3X;DDX3Y = settings: read-out: apparent Kd; compound concentrations: 100 nM and 1000 nM (sheet 'Samples'), CATDS: 7.1763596621612302E-2; n = 1
RIPK3 = settings: read-out: apparent Kd; compound concentrations: 100 nM and 1000 nM (sheet 'Samples'), CATDS: 7.33471794094432E-2; n = 1

COc1ccc(C)c(Nc2ccnc(Nc3ccc(-c4cnc[nH]4)cc3)n2)c1.Cl [GW784041A]
potency estimated from few doses (ACVR1; CATDS: 0.125244350144667): 1.19 µM
potency estimated from few doses (ACVR2B; CATDS: 0.106004759644949): 1.6 µM
potency estimated from few doses (AKT1): 2.37 µM
potency estimated from few doses (AKT2): 1.82 µM
potency estimated from few doses (DDR2; CATDS: 9.6979339213766697E-2): 1.91 µM
potency estimated from few doses (ERBB3): 1.63 µM
potency estimated from few doses (MAP2K1): 2.06 µM
potency estimated from few doses (NCL): 1.94 µM
potency estimated from few doses (NNT): 1.63 µM
potency estimated from few doses (RIOK2): 2.04 µM

COc1cccc(-n2ncc3c(N/N=C/c4ccc(S(C)(=O)=O)cc4)ncnc32)c1 [GW811168X]
potency estimated from few doses (ACVR1; CATDS: 0.17536774799610499): 0.555 µM
potency estimated from few doses (BCR; CATDS: 0.114797180795753): 1.42 µM
potency estimated from few doses (CDKL5): 2.13 µM
potency estimated from few doses (CSNK2A1;CSNK2A3): 0.907 µM
potency estimated from few doses (CSNK2A2): 0.365 µM
potency estimated from few doses (GSK3A): 0.677 µM
potency estimated from few doses (GSK3B): 0.74 µM

COC(=O)c1cncc(/C=C/c2c(C)cc(O)cc2C)c1 [GW406731X]
potency estimated from few doses (ACVR1; CATDS: 0.26070115141914502): 0.403 µM
potency estimated from few doses (DDR2; CATDS: 0.13771295119314): 2.52 µM
potency estimated from few doses (PDGFRB): 2.33 µM
potency estimated from few doses (PIK3CD): 0.143 µM
potency estimated from few doses (RIPK2; CATDS: 0.21478363135213999): 0.621 µM

Cc1ccc(Nc2ccnc(Nc3cccc(C(N)=O)c3)n2)cc1O.Cl [GW575808A]
potency estimated from few doses (ACVR1; CATDS: 7.6276409382360397E-2): 0.534 µM
potency estimated from few doses (ACVR2B; CATDS: 0.210677427457096): 0.077 µM
potency estimated from few doses (BCR; CATDS: 7.0620023573944493E-2): 0.645 µM
potency estimated from few doses (FLT3; CATDS: 5.3612696826146597E-2): 1.45 µM
potency estimated from few doses (FLT4): 1.24 µM
potency estimated from few doses (FRK): 0.526 µM
potency estimated from few doses (FYN): 1.1 µM
potency estimated from few doses (GAK): 1.25 µM
potency estimated from few doses (IRAK3): 0.894 µM
potency estimated from few doses (PIP4K2C): 1.61 µM
potency estimated from few doses (RET): 0.578 µM
potency estimated from few doses (RIPK2; CATDS: 0.18233295125810001): 0.0969 µM
potency estimated from few doses (STK11): 2.43 µM
potency estimated from few doses (TGFBR2; CATDS: 0.25024360667503898): 0.0594 µM

CCS(=O)(=O)c1ccc(OC)c(Nc2ncc(-c3cccc(C(C)=O)c3)o2)c1 [GW621431X]
potency estimated from few doses (ACVR1; CATDS: 9.7395071504851799E-2): 0.882 µM
potency estimated from few doses (ATM): 0.232 µM
potency estimated from few doses (CDC42BPG): 2.02 µM
potency estimated from few doses (CLK1): 0.661 µM
potency estimated from few doses (CLK2): 0.405 µM
potency estimated from few doses (CLK4): 0.958 µM
potency estimated from few doses (DDX3X;DDX3Y): 2.09 µM
potency estimated from few doses (FLT3; CATDS: 0.113809183908987): 0.633 µM
potency estimated from few doses (RIPK3): 1.93 µM
potency estimated from few doses (TGFBR2; CATDS: 0.12096887154144): 0.562 µM
